Compounds with a hit are over-represented: about 4.3% of the library has one in this group of screens.
CHOP inhibitor – CHOP inhibition in unfolded protein response; CHO-K1 CHOP-promoter luciferase, tunicamycin-induced, 15-18 h; inhibition, % at 10 µM; AID 2732; 220,000 compounds, 3.8% hits;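 active = compounds that reduced the stress-induced luciferase reporter signal by more than about 70% of percent inhibition, limit read from the data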;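 also: 0% = tunicamycin plus vehicle and 100% = wells without tunicamycin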
HIF-2a inh – HIF-2a inhibition | 786-0 RCC cells HIF-2a reporter, luciferase luminescence, overnight | inhibition, % at 18.8 µM | 360,000 compounds, 0.72% hits | AID 624352;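 active = inhibition of the luminescence signal of 40% or more relative to plate controls, in a single-dose primary screen at 18.75 µM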
KKLEB tox – counter-screen for CF NF-kB inhibitors: cytotoxicity; AID 602141; KKLEB CF airway cells viability, ATPlite luminescence, overnight; active compounds read low; cells stimulated with P. aeruginosa culture filtrate; 360,000 compounds, 0.36% hits; activity change (cytotoxicity), % at 5 µM;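 active = corrected activity change at or below -50% at 5 µM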
Peg3 promoter – reduces Peg3 promoter-driven luciferase expression in HeLa; inhibition, % at 20 µM; AID 588405; 360,000 compounds, 1.7% hits; HeLa PEG-Prom luciferase reporter, luminescence, overnight;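 active = inhibition of at least 50% at 20 µM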
MITF TRPM1 inh – reduces MITF-dependent TRPM1 promoter luciferase signal; SK-MEL-5 TRPM1 promoter luciferase, 24 h; inhibition, % at 12.5 µM; 330,000 compounds, 0.83% hits; AID 488899;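 active = mean inhibition across replicates of 60% or more, whatever share of single replicates reaches that level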
CF NFkB inh – inhibitors of cystic fibrosis induced NF-kB; KKLEB NF-kB-GFP reporter, PAF-induced, GFP fluorescence overnight; inhibition, % at 5 µM; 360,000 compounds, 0.86% hits; AID 588850;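 active = at least 50% inhibition at 5 µM, scaled per plate between neutral and stimulator controls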;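 also: PAF is a Pseudomonas aeruginosa culture filtrate used as stimulus; plate controls were PAF-stimulated DMSO wells for no effect and unstimulated DMSO wells for full effect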
CF NFkB conf – confirmation of cystic fibrosis induced NF-kB inhibitors. shares compounds with CF NFkB inh. KKLEB CF airway cells, PAF-induced NF-kB-GFP fluorescence, overnight. inhibition, % at 5 µM. 1,300 compounds, 64% hits. AID 602472; in the data active = inhibition above about 40%;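 also: stimulus PAF is a Pseudomonas aeruginosa filtrate and not platelet activating factor; plate controls were DMSO wells with stimulus for no effect and unstimulated DMSO wells for full effect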
Mdm2-MdmX confirm – confirmation of inhibitors of human Mdm2/MdmX interaction, set 2 | shares compounds with HIF-2a inh | SaOS-2 split-luciferase Mdm2/MdmX complementation, luminescence | inhibition, % at 8 µM | 740 compounds, 99% hits;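 active = mean inhibition of the luminescence signal across two replicates at or above 26 percent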
Target sequence (O15151 whole entry, looked up): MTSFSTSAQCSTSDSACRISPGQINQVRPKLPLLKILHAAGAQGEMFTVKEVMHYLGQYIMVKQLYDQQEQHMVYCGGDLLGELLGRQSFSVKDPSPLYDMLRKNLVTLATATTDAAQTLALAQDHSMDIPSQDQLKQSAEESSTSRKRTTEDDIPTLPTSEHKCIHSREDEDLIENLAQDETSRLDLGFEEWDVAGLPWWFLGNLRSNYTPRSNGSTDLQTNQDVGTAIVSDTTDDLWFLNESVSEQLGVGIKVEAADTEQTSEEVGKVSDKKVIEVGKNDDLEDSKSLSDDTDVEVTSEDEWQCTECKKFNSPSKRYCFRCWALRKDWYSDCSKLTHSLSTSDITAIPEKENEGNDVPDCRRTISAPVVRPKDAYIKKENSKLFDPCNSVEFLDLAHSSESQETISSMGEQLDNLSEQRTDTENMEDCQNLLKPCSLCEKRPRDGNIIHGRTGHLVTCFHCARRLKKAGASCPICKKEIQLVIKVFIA
Target sequence (Q00987 whole entry, looked up): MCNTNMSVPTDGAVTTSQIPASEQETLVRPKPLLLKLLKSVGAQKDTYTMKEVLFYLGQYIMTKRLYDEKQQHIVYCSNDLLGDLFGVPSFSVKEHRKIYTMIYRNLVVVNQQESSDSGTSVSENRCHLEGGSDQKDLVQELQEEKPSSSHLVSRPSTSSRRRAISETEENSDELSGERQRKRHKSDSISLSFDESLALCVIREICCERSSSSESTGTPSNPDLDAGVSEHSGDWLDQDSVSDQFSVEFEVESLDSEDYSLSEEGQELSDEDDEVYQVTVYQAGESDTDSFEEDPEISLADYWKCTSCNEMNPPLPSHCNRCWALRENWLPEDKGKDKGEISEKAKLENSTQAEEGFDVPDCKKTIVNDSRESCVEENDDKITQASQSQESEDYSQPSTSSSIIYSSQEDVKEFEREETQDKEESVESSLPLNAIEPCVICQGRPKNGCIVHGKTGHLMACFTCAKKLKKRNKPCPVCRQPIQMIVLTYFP
HIF-2a conf – confirmation of HIF-2a inhibitors; 1,800 compounds, 56% hits; 786-0 RCC cells, HIF-2a luciferase reporter luminescence, overnight; shares compounds with HIF-2a inh; AID 651580; inhibition, % at 18.8 µM;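 active = mean inhibition across four replicates of at least 40 percent at the single tested concentration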
HIF-1a cs – counter-screen for HIF-2a inhibitors: HIF-1a inhibition in MiaPaCa-2 cells; shares compounds with HIF-2a inh; MiaPaCa-2 HIF-1a luciferase reporter, desferoxamine, overnight; inhibition, % at 18.8 µM; 1,800 compounds, 72% hits; AID 651589;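 active = mean inhibition of the reporter signal across four replicates at the single tested dose of 50% or more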
* hit, by the source's call; / = not tested or not shown.

SMILES	CHOP inhibitor	HIF-2a inh	KKLEB tox	Peg3 promoter	MITF TRPM1 inh	CF NFkB inh	CF NFkB conf	Mdm2-MdmX confirm	HIF-2a conf	HIF-1a cs
CN(c1ncnc(N)c1[N+](=O)[O-])C1CCCCC1	/	19	-1	31	-45	84*	93*	87*	/	/
O=S1(=O)CCC(NC(=S)SCCOc2ccccc2)C1 (stereo not given)	60	50*	3	-7	32	58*	86*	/	48*	67*
COc1ccc(OCc2nnc(SCC(=O)N3C(C)CCCC3C)o2)cc1 (stereo not given)	/	0	5	3	1	0	/	/	/	/
Cc1c([N+](=O)[O-])cnc(Sc2ccccc2)c1[N+](=O)[O-]	/	50*	-29	44	11	52*	/	/	48*	84*
C[C@H]1CN([C@@H](C)CO)C(=O)CCCn2cc(nn2)CO[C@@H]1CN(C)C(=O)Nc1ccc2c(c1)OCCO2	/	-44	-16	-38	/	20	/	/	/	/
COc1ccccc1NC(=O)c1cc(-c2ccc(OC)c(OC)c2)nc2ccccc12	/	3	-2	37	-4	-3	/	/	/	/
COc1ccc(CC(=O)OCc2cc3ccccc3[nH]c2=O)cc1	14	12	9	3	-1	-2	/	/	/	/
CCCCc1nc2cc(C(=O)NCc3cc(C)n(C)n3)ccc2o1	/	-111	7	-101	-40	-7	/	/	/	/
CC(C)CNC(=O)c1coc(=O)c(Br)c1	/	70*	-12	74*	1	74*	95*	/	-12	52*
O=C(C[C@H]1C[C@H](C(=O)N2CCCCC2)[C@@]2(CCc3ccccc3)c3[nH]c4ccc(Cl)cc4c3CCN2C1=O)NCCCn1ccnc1	/	76*	6	33	24	-1	/	/	12	98*
O=C(CN1CCCCC1)N=Nc1c(O)[nH]c2ccccc12	4	-41	15	-7	14	-10	/	/	/	/
O=C1C=CC2C3C(=O)N(c4ccccc4)C(=O)C3C1N2Cc1ccccc1 (stereo not given)	/	86*	-17	102*	96*	80*	-178	/	98*	104*
CCc1cc(SC#N)cc(C)c1NC(=O)CCl	15	46*	-48	-87	9	66*	54*	/	47*	62*
O=C(NCc1cccnc1)c1ccc2sc([C@H]3C[C@H](O)[C@@H](CO)O3)nc2c1	/	12	-1	-2	/	3	/	/	/	/
Nc1nc(N)nc(-c2cc(O)ccc2O)n1	/	-6	4	-17	-1	54*	72*	101*	/	/
N#C/C(=C\c1cccc(NC(=O)c2ccccc2Cl)c1)C(=O)NCCc1ccccc1	-25	80*	-31	12	37	82*	9	/	45*	93*
CN1CCN(S(=O)(=O)c2ccc(Sc3nnnn3-c3ccccc3)c([N+](=O)[O-])c2)CC1	107*	67*	-30	91*	88*	88*	64*	102*	39	100*
O=C(COc1ccc(Cl)cc1Cl)N/N=C/c1cccnc1	/	-6	-2	10	-9	5	/	/	/	/
CN(C)CCCN(C(=O)CCS(=O)(=O)c1ccccc1)c1nc2cc3c(cc2s1)OCO3	/	62*	-11	107*	58	96*	104*	/	38	102*
COc1ccc(OC)c(S(=O)(=O)Nc2ccc3[nH]c(=O)[nH]c3c2)c1	/	12	0	6	2	5	/	/	/	/
NC(=O)NOCc1ccccc1F	16	14	0	10	2	14	/	/	/	/
COc1ccc2[nH]c(=O)c3c(c2c1)OC(C)(C)C=C3	57	22	-7	37	21	86*	98*	98*	/	/
CCOc1ccc(N=CC2=C(O)CC(c3ccco3)CC2=O)cc1 (stereo not given)	26	-1	1	4	9	9	/	/	/	/
O=C(CCN1C(=O)/C(=C/c2ccccc2)SC1=S)N1CCCCCC1	/	67*	-5	105*	25	31	/	102*	/	/
CCC(c1nnnn1CCc1ccccc1)N(Cc1ccco1)Cc1cc2cc(C)cc(C)c2[nH]c1=O (stereo not given)	/	11	6	15	4	-1	/	/	/	/
SMILES	CHOP inhibitor	HIF-2a inh	KKLEB tox	Peg3 promoter	MITF TRPM1 inh	CF NFkB inh	CF NFkB conf	Mdm2-MdmX confirm	HIF-2a conf	HIF-1a cs
Cc1cccc(CS(=O)(=O)c2ncc(Cl)c(C(=O)Nc3c(C)cccc3C)n2)c1	/	47*	-66*	103*	19	98*	/	103*	68*	90*
COC(=O)c1ccc(OCC2c3cc(OC)c(OC)cc3CCN2C(C)=O)cc1 (stereo not given)	-5	7	-17	12	-2	28	/	/	/	/
O=C(NCC1OCCc2ccccc21)c1ccco1 (stereo not given)	-9	-30	16	-32	2	-6	/	/	/	/
CCc1ccc(Nc2n[n+](-c3ccccc3)c(-c3c(Cl)cccc3Cl)s2)cc1	/	-57	-42	97*	56	52*	88*	101*	/	/
CC1(C)CC[C@]2(C(=O)O)CC[C@]3(C)C(=CC[C@@H]4[C@@]5(C)CC[C@H](O[C@@H]6O[C@H](C(=O)O)[C@@H](O)[C@H](O[C@@H]7OC[C@H](O)[C@H](O)[C@H]7O)[C@H]6O)C(C)(C)[C@@H]5CC[C@]43C)[C@@H]2C1	/	55*	-95*	59*	6	88*	/	/	94*	52*
COc1ccc(CCN=C(N)C(C)c2ccccc2)cc1OC (stereo not given)	-2	21	-8	3	10	-10	/	/	/	/
O=C(COC(=O)c1ccccc1C(=O)c1ccc(Cl)c([N+](=O)[O-])c1)NC1CCCCCC1	93*	93*	-27	104*	100*	86*	106*	103*	-1	106*
O=C(Cn1ncc(Cl)c(Cl)c1=O)Nc1ccc2c(c1)OCO2	/	95*	-36	96*	79*	64*	4	103*	-2	104*
C=C1C(=O)C23C(O)C1CCC2C12COC3(O)C(O)C1C(C)(C)CCC2O (stereo not given)	/	95*	-48	94*	/	82*	70*	/	94*	105*
CC1CC(C)CN(C(=O)COC(=O)c2ccc(S(=O)(=O)N(C)c3ccccc3)cc2)C1 (stereo not given)	/	7	19	-13	16	-2	/	/	/	/
COc1ccc(NC(=O)CCCNC(=O)Cn2cnc3sc4c(c3c2=O)CCCC4)c(OC)c1	/	8	4	10	13	10	/	/	/	/

Screening data deposited in PubChem BioAssay by several laboratories.
